In the supplement of paper PMC4166925:
± gives the standard deviation of the averaged measurements. In all, about 33,000 sequences were measured (“E-score (dimensionless, -0.5 to 0.5)”: median about -0.049, highest 2% from about 0.37 on). The entries come from a sample that favours the highest values as a whole.

What follows are sequences tested on T1, PmTbr T-box DNA-binding domain (GST fusion) (assay: PBM E-score of 8-mer (E-score (dimensionless, -0.5 to 0.5)); Tbr is Tbrain of the sea star Patiria miniata (Pm) or the sea urchin Strongylocentrotus purpuratus (Sp); higher = stronger binding preference). Conditions: the construct has about 5 more residues each side.
T1 sequence: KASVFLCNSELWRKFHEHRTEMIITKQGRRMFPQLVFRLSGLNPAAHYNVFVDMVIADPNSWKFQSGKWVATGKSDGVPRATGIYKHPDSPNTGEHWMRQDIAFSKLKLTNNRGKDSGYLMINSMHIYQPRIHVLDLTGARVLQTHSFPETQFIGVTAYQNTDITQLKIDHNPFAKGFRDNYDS
Summary of the method: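 Universal Agilent oligonucleotide arrays, made double-stranded by primer extension, were incubated with 200 nM GST-fused Tbr T-box DNA-binding domain in PBS (pH 7.5). The protein was expressed in BL21 E. coli at 20 °C and purified by glutathione affinity chromatography. After scanning and quantification, the Universal PBM Analysis Suite assigned an enrichment E-score to each ungapped 8-mer, averaged over duplicate arrays.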

Sequence	PBM E-score of 8-mer
CATGTCAA	-0.00945 ± 0.065
AGTGTTGC	0.3558 ± 0.0028
TATGTGAA	0.11 ± 0.1
AGGTGTGC	0.44 ± 0.0051
GTGCCAAA	0.421 ± 0.017
CACCTTCC	0.4461 ± 0.0012
GGCGTCAA	0.4094 ± 0.001
ATTAACAG	0.143 ± 0.048
AAGGGTGG	0.1889 ± 0.001
ATGTCACG	0.262 ± 0.012
ACGTGAAC	0.112 ± 0.051
GCTGCGAC	0.137 ± 0.0089
TTGTTAAA	0.199 ± 0.035
GTGATAAA	0.339 ± 0.07
ACCTTATA	0.221 ± 0.084
AACACATT	0.389 ± 0.028
AGCAGCAA	-0.118 ± 0.011
AGTAGGTC	-0.148 ± 0.05
TCAAATCA	-0.159 ± 0.042
AAAAGGTT	-0.0316 ± 0.041
GGGTCTGA	-0.157 ± 0.028
CCATGAGC	-0.138 ± 0.16
CGAACACC	0.3416 ± 0.0028
AAAGTCCG	-0.00454 ± 0.029
ATTCGCGG	0.244 ± 0.039

Sequence	PBM E-score of 8-mer
AAAGACTC	-0.156 ± 0.018
ATGACAAC	0.241 ± 0.054
AATGTTAT	-0.00229 ± 0.038
GTGTTAGA	0.419 ± 0.0094
ACACGTCG	0.391 ± 0.018
CCCGACCA	-0.0729 ± 0.075
CGCACCGA	0.0275 ± 0.11
GGTCAACA	0.123 ± 0.0043
ACAAGGTG	0.429 ± 0.006
ACCAGCCT	-0.14 ± 0.082
GTGTCGGA	0.394 ± 0.015
ACACACCA	0.285 ± 0.011
ACTGTTGA	0.123 ± 0.062
CTTCGCCC	-0.0791 ± 0.096
ACACCTAT	0.4662 ± 0.00073
CAGCAATC	-0.21244 ± 7.8e-05
GATTTGGC	0.249 ± 0.01
CATCAAAC	-0.0906 ± 0.034
AAGTGCTG	0.283 ± 0.0071
CCTCACAC	0.475 ± 0.005
CGCTTGAG	-0.0499 ± 0.011
ACGAGAGG	0.0873 ± 0.05
GTCCATGA	-0.052 ± 0.031
ACAGCGCG	0.258 ± 0.0087
ATCTTAGA	-0.0793 ± 0.081

Sequence	PBM E-score of 8-mer
ATTAAGTC	-0.233 ± 0.059
CGCGAAAA	0.359 ± 0.019
AACGTGTG	0.3941 ± 0.0015
CGAGGAGC	-0.0722 ± 0.028
GCCTACCA	0.015 ± 0.093
AGGTGACA	0.4826 ± 0.00079
CTCACACA	0.41 ± 0.0079
CCTTGAGC	-0.11 ± 0.019
AAGAACCC	-0.192 ± 0.042
AGTATGCG	-0.0996 ± 0.096
CCGGTGTC	0.247 ± 0.0031
CACCGTCC	0.0123 ± 0.0021
CAGGTGCA	0.277 ± 0.021
CTTACCTA	-0.153 ± 0.059
ACGTGATG	0.137 ± 0.028
AAGGTGAC	0.426 ± 0.011
AAGTGGCG	0.3473 ± 0.0029
AGTCACAG	0.135 ± 0.054
ACATCCGG	-0.0734 ± 0.061
TACTTGAA	-0.262 ± 0.037
AGTCATAT	-0.234 ± 0.069
ACTGAAAC	-0.0158 ± 0.016
ACAAGGTC	0.1572 ± 0.00086
ATACTCCG	-0.00617 ± 0.029
AGTGTTCC	0.0364 ± 0.038

Sequence	PBM E-score of 8-mer
ATGTCATA	-0.187 ± 0.0068
GGCGCGAC	0.377 ± 0.025
ACGTGTGC	0.174 ± 0.035
GCAACACA	0.311 ± 0.0054
CTACAGAA	0.0244 ± 0.029
GTACAGCA	-0.0813 ± 0.032
GTGCTTGA	0.00432 ± 0.026
CGCGTGAA	0.398 ± 0.033
GGGGTTGA	-0.000915 ± 0.043
GACCTTCA	-0.0991 ± 0.0084
ACCAAGTA	0.0125 ± 0.031
AACCTCTC	-0.0958 ± 0.093
GGGTTGAA	-0.0332 ± 0.073
ATTCTCAG	0.0465 ± 0.077
ACCATTGG	-0.068 ± 0.046
CGAAGATC	-0.07 ± 0.0097
CACCTGGA	0.366 ± 0.025
GCATATAC	-0.081 ± 0.0014
CACACCCA	0.423 ± 0.012
ATGTGCGC	0.138 ± 0.0009
CACCTGAA	0.312 ± 0.0079
CAGGTAGC	-0.062 ± 0.011
TGTGAGAA	0.43 ± 0.0057
CTCAAGAA	-0.0351 ± 0.062
CGACCAAC	0.00547 ± 0.043

Sequence	PBM E-score of 8-mer
GAACCTGC	-0.162 ± 0.0065
GTACCTAC	-0.272 ± 0.061
AATGGCGA	0.163 ± 0.021
CACCTAAA	0.368 ± 0.0085
AATGGCTG	-0.207 ± 0.038
ACACCACG	0.3698 ± 0.0022
CGTATGCA	-0.0979 ± 0.032
GCGTCACA	0.307 ± 0.014
GCTGGCAC	0.234 ± 0.064
AGCAGGGA	0.00886 ± 0.045
ACGTGACA	0.385 ± 0.023
GTGCTAAA	0.435 ± 0.007
CAGTAAAC	-0.125 ± 0.0037
CGGTGACA	0.333 ± 0.0054
CTGTCAAA	0.266 ± 0.04
ATCACCCG	0.194 ± 0.02
AGGCCCCC	-0.332 ± 0.014
CTTTCACA	0.444 ± 0.0053
TAGGGCCA	-0.155 ± 0.032
AATAAGGT	0.0297 ± 0.12
GGCGCGCA	0.0945 ± 0.0047
CTTAACAA	0.201 ± 0.041
AACCTCCC	-0.0756 ± 0.12
CTTCGCAC	0.454 ± 0.019
ACTCAAGT	-0.000135 ± 0.051

Sequence	PBM E-score of 8-mer
CCACTTTC	0.104 ± 0.06
AGTACTCC	-0.28 ± 0.033
AGTGTGTA	0.172 ± 0.073
AACACATG	0.317 ± 0.013
ATATTGCC	-0.106 ± 0.095
ATAGTGTG	0.393 ± 0.033
TGCTAACA	0.369 ± 0.041
CACCCCCC	0.165 ± 0.06
AGCAGCGA	-0.0709 ± 0.041
ACACATAT	0.386 ± 0.0052
CCACTTAG	-0.0105 ± 0.01
CGAAGGGA	0.00651 ± 0.088
CCGACGCA	-0.0454 ± 0.012
CGTTAACA	0.372 ± 0.044
GATCGAAC	-0.0822 ± 0.031
TCGGACAA	-0.0104 ± 0.018
ATGGCAGA	-0.0257 ± 0.063
GACACCGA	0.286 ± 0.024
AACACCCT	0.433 ± 0.017
CGGTTAGA	-0.182 ± 0.026
GACACGTA	0.317 ± 0.029
CGAGGGCA	-0.019 ± 0.015
GTCTTCAA	-0.0747 ± 0.03
CGTCACCA	0.27 ± 0.054
CAACGTCA	0.0459 ± 0.035

Sequence	PBM E-score of 8-mer
ACTTGGCA	0.239 ± 0.015
GGCGTTAA	0.377 ± 0.024
GTTGATCA	0.0616 ± 0.0014
TACTAGTA	-0.163 ± 0.035
TACTACGA	0.0382 ± 0.023
CCGCCCGA	0.0216 ± 0.052
TCAAATGA	-0.203 ± 0.019
GACACGGC	0.187 ± 0.038
AACAATAT	0.00943 ± 0.055
AACCTTCA	-0.149 ± 0.083
CAAGTGGC	0.268 ± 0.028
ACAAGTGA	0.277 ± 0.034
ATCACTAG	0.0709 ± 0.015
AGCGCTAA	0.362 ± 0.02
ACTCACAT	-0.0309 ± 0.043
GTAGTCTA	-0.207 ± 0.03
GGGTGCCA	0.426 ± 0.011
AGGGTGTC	0.435 ± 0.014
CTGTCGGA	0.101 ± 0.044
GAACCTAC	-0.179 ± 0.00047
CTGACACC	0.464 ± 0.0063
AACCTTTC	-0.105 ± 0.047
